Records with an inconclusive call do not appear. A call without a number means that no potency is given here. Activity calls are given as the source filed them. The call rests on the fitted dose curve; in most records, active means well fitted inhibition curve with a large enough effect; inconclusive means small, poorly fitted or top-dose-only effect; inactive means flat fitted curve, though single readings scatter. Where a SMILES comes first, the peptide text is derived from it. The star is where a group is joined. AFC = O=c1cc(C(F)(F)F)c2ccc(N*)cc2o1
Molecular target: Calcium and integrin-binding protein 1 (Homo sapiens) (UniProt Q99828)
Sequence (Q99828 whole entry, looked up): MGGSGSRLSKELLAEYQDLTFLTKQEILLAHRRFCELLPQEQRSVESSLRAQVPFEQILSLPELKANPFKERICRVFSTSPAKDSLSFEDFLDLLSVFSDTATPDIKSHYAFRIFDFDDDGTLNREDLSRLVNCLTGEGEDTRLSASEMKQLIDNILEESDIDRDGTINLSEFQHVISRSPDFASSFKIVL
Assay: Primary qHTS for Identification of Calcium Integrin Binding Protein 1 (CIB1) Competitor (AID 1508620); further: top concentration of the series differs between compounds
Conditions: CIB1-GST / FITC-alphaIIb peptide fluorescence polarization; series mostly up to 57.7 µM
In short: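 Fluorescence polarization competition: GST-tagged CIB1 (1 uM final) preincubated with compound 15 min at room temperature, then FITC-labelled alphaIIb peptide (100 nM final) added. After 15 min at room temperature, polarization read at Ex 480/Em 540.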

Compound | Potency
CC(=O)O[C@H]1CC[C@@]2(CI)C(=CC[C@@H]3[C@@H]2CC[C@]2(C)[C@@H]([C@H](C)CCCC(C)C)CC[C@@H]32)C1 | inactive
O=C(O)Cc1nn(Cc2nc3cc(C(F)(F)F)ccc3s2)c(=O)c2nccnc12 | inactive
CC(C)(O)/C=C1/C(=O)C(C)(C)C(=O)C(C)(C)C1(O)O[C@@H]1O[C@H](COC(=O)c2cc(O)c(O)c(O)c2)[C@@H](O)[C@H](O)[C@H]1O (some centres undefined) | inactive
CCC(C)C(=O)O[C@@H]1[C@@H](O)[C@@H](O[C@H]2O[C@H](CO)[C@@H](O)[C@H](O)[C@H]2O)O[C@H](CO)[C@H]1O (some centres undefined) | inactive
CC1CCCC2OC2C(=O)c2c(O)cc(O)cc2CC(=O)O1 (centres undefined) | inactive
N#CC1C(=O)Nc2scc(-c3ccc(-c4ccccc4O)cc3)c2C1=O (centres undefined) | inactive
CCC(C)(O)C(O)C(=O)OCc1ccc(O[C@@H]2O[C@H](CO)[C@@H](O)[C@H](O)[C@H]2O)cc1 (some centres undefined) | inactive
COc1c(C)c(C(=O)c2ccc(N)c(C(=O)O)c2)n2ccccc12 | inactive
CC1CC(=O)C2=C(O1)OC1(C)CCC3C(C)(C)C=CC(=O)C3(C)C1C2 (centres undefined) | inactive
CCNC(=O)[C@@H]1CCCN1C(=O)[C@H](CCCN=C(N)N)NC(=O)[C@H](CC(C)C)NC(=O)[C@@H](C)NC(=O)[C@H](Cc1ccc(O)cc1)NC(=O)[C@H](CO)NC(=O)[C@H](Cc1c[nH]c2ccccc12)NC(=O)[C@H](Cc1cnc[nH]1)NC(=O)[C@@H]1CCC(=O)N1 | inactive
C[C@@H]1O[C@@H](O[C@H]2[C@H](O[C@H]3CC[C@@]4(C)C(CC[C@]5(C)C4CC=C4[C@@H]6CC(C)(C)CC[C@]6(C(=O)O)CC[C@]45C)[C@]3(C)CO)OC[C@H](O)[C@@H]2O)[C@H](O)[C@H](O[C@@H]2OC[C@@H](O)[C@H](O)[C@H]2O)[C@H]1O (some centres undefined) | inactive
C=C/C=C/[C@@H]1OC[C@H](/C=C/C=C/C)[C@H]1O | inactive
COc1cc(CC(COC2OC(CO)C(O)C(O)C2O)c2cc(/C=C/CO)cc(OC)c2O)ccc1O (centres undefined) | inactive
CC(=O)OCCC(C)CCC1C(C)(O)CCC2C(C)(C)CCCC21C (centres undefined) | inactive
CON(C)C(=O)N1N=C(c2cc(F)ccc2F)S[C@@]1(CCCN)c1ccccc1 | inactive
CC1=C(CC(=O)O)c2cc(F)ccc2C1=Cc1ccc(S(C)(=O)=O)cc1 | inactive
CC1CCC2C(C)(C)C(O)CCC2(C)C12Cc1c(O)cc3c(c1O2)CN(C(CCC(N)=O)C(=O)O)C3=O (centres undefined) | inactive
CC1(C)O[C@@]2(C)CC[C@@H]1C[C@@H]2OC1OC(CO)C(O)C(O)C1O (some centres undefined) | inactive
CNc1nc(Nc2cnn([C@H]3CCN(C4COC4)C[C@@H]3F)c2Cl)ncc1C(F)(F)F | inactive
C[C@@H]1O[C@@H](O[C@H]2[C@H](O[C@H]3[C@H](O[C@H]4CC[C@@]5(C=O)C(CC[C@]6(C)C5CC=C5C7CC(C)(C)C[C@@H](O)[C@]7(C)CC[C@]56C)C4(C)C)O[C@H](C(=O)O)[C@@H](O)[C@@H]3O)OC[C@@H](O)[C@@H]2O)[C@H](O)[C@H](O)[C@H]1O (some centres undefined) | inactive
COc1cc(C(C)=O)ccc1O[C@@H]1O[C@H](CO[C@@H]2O[C@@H](C)[C@H](O)[C@@H](O)[C@H]2O)[C@@H](O)[C@H](O)[C@H]1O | inactive
O=C1Nc2ccc(O)cc2O[C@H]1O[C@@H]1O[C@H](CO)[C@@H](O)[C@H](O)[C@H]1O | inactive
CCNC(=O)[C@H]1O[C@H](n2cnc3c(NCC(c4ccccc4)c4ccccc4)nc(C(=O)NCCNC(=O)NC4CCN(c5ccccn5)CC4)nc32)[C@H](O)[C@@H]1O | inactive
CC(=O)N[C@@H](CC(C)C)C(=O)N[C@@H](CCC(=O)O)C(=O)N[C@@H](CCC(=O)O)C(=O)N[C@@H](CC(=O)O)C(=O)Nc1ccc2c(C(F)(F)F)cc(=O)oc2c1 (Ac-LEED-{AFC}) | inactive
CO[C@H]1C=C2C(CC[C@H](O[C@@H]3O[C@H](CO)[C@@H](O)[C@@H](O)[C@H]3O)C2(C)C)[C@]2(C)CC[C@]3(C)C([C@H](C)C(O)C(C=C(C)C)O[C@@H]4O[C@H](CO)[C@@H](O)[C@@H](O)[C@H]4O)CC[C@@]3(C)C12 (some centres undefined) | inactive
OC[C@H]1O[C@@H](OC(CCCCc2ccc(O)cc2)CCc2ccc(O)cc2)[C@H](O[C@@H]2OC[C@](O)(CO)[C@H]2O)[C@@H](O)[C@@H]1O (some centres undefined) | inactive
C=C1CC2[C@]3(C)C(=C(O)C(=O)[C@@]2(C)[C@]2(C(=O)OC)C(=O)C(C)OC(=O)[C@@]12C)C(C)(C)C(=O)CC3O (some centres undefined) | inactive
c1ccc(Cc2ncc3c(n2)CCNCC3)cc1 | inactive
CC1OC(OC2C(O)C(C(=O)O)OC(OC3CCC4(C)C(CCC5(C)C4C=CC4=C6CC(C)(C)CC(O)C6(C)CCC45C)C3(C)C)C2OC2OCC(O)C(O)C2O)C(O)C(O)C1O (centres undefined) | inactive

— PubChem BioAssay (NCATS)
